Experimental findings from PubChem BioAssay (NCI) are described below.

About 79,000 compounds went through this panel and 15% of them were active in at least one assay; those are over-represented in the sample as a whole. Unmarked numbers belong to inactive results. Active and inactive are the calls of the source. No stated cut-off is given here; in the data, active means growth inhibition above about 70%; inactive means the rest.

Assay [1] is described as follows: NCI Yeast Anticancer Drug Screen. Data for the rad50 strain (AID 155).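 Further: 0% = growth of vehicle-only cultures of the same strain.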 Particulars: S. cerevisiae rad50 strain growth inhibition; at 50.0 µM; stronger effect = higher value. The gist of the method:
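Yeast carrying a defined DNA repair defect were exposed to test compounds, and growth was compared with vehicle-treated controls to give percent inhibition.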

Assay [2] is described as follows: NCI Yeast Anticancer Drug Screen. Data for the mec2-1 strain (AID 157). Particulars: S. cerevisiae mec2-1 strain, at 50.0 µM, stronger effect = higher value. The gist of the method:
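Readout is yeast growth inhibition, normalised to vehicle-treated controls, in the mec2-1 strain exposed to compound.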

Assay [3] is described as follows: NCI Yeast Anticancer Drug Screen. Data for the sgs1 mgt1 strain (AID 161).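 Further: 0% = growth of cultures given vehicle only.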 Conditions: S. cerevisiae sgs1 mgt1 strain, at 50.0 µM, stronger effect = higher value. The gist of the method:
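Growth of a repair-deficient yeast mutant was monitored after compound treatment and expressed as inhibition relative to vehicle-treated cultures.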

Assay [4] in a line: NCI Yeast Anticancer Drug Screen. Data for the cln2 rad14 strain (AID 165).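 Further: 0% = growth equal to vehicle treated cultures.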 Particulars: S. cerevisiae cln2 rad14 strain, at 50.0 µM, stronger effect = higher value. The essentials: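 Relative to vehicle controls, growth inhibition of compound-treated cln2 rad14 yeast was recorded.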
A short description of assay [5]: NCI Yeast Anticancer Drug Screen. Data for the bub3 strain (AID 167). Conditions: S. cerevisiae bub3 mutant strain, at 50.0 µM, stronger effect = higher value. The essentials:
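Compounds were applied to a genetically altered yeast strain carrying a cell-cycle control defect. Growth inhibition was scored against vehicle-treated controls.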

The nature of assay [6]: NCI Yeast Anticancer Drug Screen. Data for the mlh1 rad18 strain (AID 175). Conditions: S. cerevisiae mlh1 rad18 strain growth inhibition; at 50.0 µM; stronger effect = higher value. The essentials:
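Test agents were incubated with a yeast strain of defined genotype (DNA damage repair defect). Inhibition of growth was derived by comparison with vehicle-exposed cultures.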

Take `COc1ccc(-c2csc(NC(=O)Nc3nc(-c4ccc(OC)cc4)cs3)n2)cc1`: the growth inhibition in assay [1] was 4.25%; in assay [2], -0.95%; in assay [3] it was 0.7%; in assay [4], -8.35%; in assay [5], 7.7%; in assay [6], 1.4%.

Turning to `c1ccc2[nH]c(Cc3nc4ccccc4[nH]3)nc2c1`, the growth inhibition in assay [1] is 48%; in assay [2], -14.4%; in assay [3] it was 50.4%; in assay [4], 7.65%; in assay [5], 35%; in assay [6] it was 10.2%.

As to `CCOC(=O)CNC(=O)Sc1ccc(C(C)(C)C)cc1`, the growth inhibition in assay [1] is 88.2% (active); in assay [2] it was 88.2% (active); in assay [3], 84.2% (active); in assay [4] it was 70.2% (active); in assay [5], 76.7% (active); in assay [6] it was 61.8%.

As to `CCOP(=O)(NC(c1ccccc1)c1ccccc1)OCC`, the growth inhibition is 21.9% in assay [1]; -15.2% in assay [2]; 30.6% in assay [3]; 5.55% in assay [4]; 25.1% in assay [5]; 28.8% in assay [6].

Turning to `CCCCNc1ccc(-c2ccc(NCCCC)cc2)cc1`, the growth inhibition in assay [1] was 31.9%; in assay [2] it was 4.3%; in assay [3], -3.8%; in assay [4], -36.1%; in assay [5] it was -5.3%; in assay [6] it was 59.5%.

Consider `CC(C)OCC(CCl)OC(=O)Nc1ccccc1` (stereo unspecified), for which the growth inhibition is 49.1% in assay [1]; 11.2% in assay [2]; 27.4% in assay [3]; -29.1% in assay [4]; 35.1% in assay [5]; 31.7% in assay [6].

As for `N#C/C(=C\NC(=S)N=Nc1c(O)[nH]c2ccccc12)c1nc2ccccc2s1`, the growth inhibition in assay [1] is 10.1%; in assay [2], 2.3%; in assay [3], 29.1%; in assay [4], -10.1%; in assay [5] it was 17.9%; in assay [6], 14.5%.

As for `S=c1nc(-c2ccccn2)c(-c2ccccn2)n[nH]1`, the growth inhibition in assay [1] is -11%; in assay [2], -9.05%; in assay [3] it was -1.2%; in assay [4], 11%; in assay [5], -21.8%; in assay [6], -53.7%.

In the case of `C/C=C/C1OCC(CC)C(CCC)O1` (stereo unspecified), the growth inhibition in assay [1] was 36%; in assay [2], 11.2%; in assay [3], 1.85%; in assay [4] it was -36.8%; in assay [5], -17.9%; in assay [6], -1.15%.

For the compound `CC(=O)c1cccc(N(C)S(=O)(=O)c2ccc(C)cc2)c1`, the growth inhibition in assay [1] is 47.6%; in assay [2], 7.1%; in assay [3] it was 21.8%; in assay [4], -31.2%; in assay [5], 45.1%; in assay [6], 37.9%.

With `Cc1cccnc1NC1OC(=O)c2ccccc21` (stereo unspecified), the growth inhibition in assay [1] is -22.1%; in assay [2], -4.4%; in assay [3], -16.6%; in assay [4] it was 2.05%; in assay [5], -9.25%; in assay [6], -9.65%.

Turning to `O=C(Oc1ccccc1Cl)c1ccc(Cl)cc1Cl`, the growth inhibition in assay [1] is 2.2%; in assay [2], 33.4%; in assay [3], 24.9%; in assay [4] it was -49.4%; in assay [5], 43.2%; in assay [6], 48.3%.

As for `COc1cccc(C(=O)O)c1OC`, the growth inhibition is 11.2% in assay [1]; 14.4% in assay [2]; 6.55% in assay [3]; 3.75% in assay [4]; -5.35% in assay [5]; 0% in assay [6].

In the case of `BrCc1cccc(C[P+](c2ccccc2)(c2ccccc2)c2ccccc2)c1`, the growth inhibition was 66% in assay [1]; 41.9% in assay [2]; 36.2% in assay [3]; 28.2% in assay [4]; 38.5% in assay [5]; 41% in assay [6].

As for `ClCC(Cl)C1CCC(Cl)C(Cl)C1` (stereo unspecified), the growth inhibition is 10.5% in assay [1]; 6.1% in assay [2]; -7.85% in assay [3]; -3.9% in assay [4]; 8.65% in assay [5]; 19.8% in assay [6].

Turning to `O=c1nc(Nc2cccc(Cl)c2)oc2cc(Cl)oc(=O)c12`, the growth inhibition is 32.5% in assay [1]; 26% in assay [2]; 51.8% in assay [3]; 19.6% in assay [4]; 36.5% in assay [5]; 42.6% in assay [6].

For `CCCCCCCCCCCCCCCCCCSC(=N)N`, the growth inhibition was 45.9% in assay [1]; -16.7% in assay [2]; -9.1% in assay [3]; -116% in assay [4]; 29.3% in assay [5]; 27.9% in assay [6].

For `Cc1nc(C)c(C(=O)O)cc1C(=O)O`, the growth inhibition was -8.9% in assay [1]; -17.8% in assay [2]; 9.15% in assay [3]; 2.85% in assay [4]; 21.4% in assay [5]; 4% in assay [6].

With `COc1ccc(NNS(=O)(=O)O)cc1`, the growth inhibition was 1.45% in assay [1]; 4.7% in assay [2]; 21.7% in assay [3]; -10.8% in assay [4]; -1.65% in assay [5]; 4% in assay [6].

In the case of `ON1CCCC1`, the growth inhibition is -1.35% in assay [1]; -4.15% in assay [2]; -8.9% in assay [3]; -6.6% in assay [4]; 6.4% in assay [5]; 1.5% in assay [6].

Consider `O=C1C=C(c2ccccc2)C(O)(c2ccccc2)C1` (stereo unspecified), for which the growth inhibition in assay [1] is 15.1%; in assay [2], 6.85%; in assay [3] it was 6.75%; in assay [4], 5.1%; in assay [5], 11.4%; in assay [6], 6.15%.
